What all share (details): mRNA level, 48 h; actives raise or lower the signal
Read-out in test [1]: matrix metalloproteinase-10 (MMP10), MMP10 (gene 4319)
The experiment in a line: LTEA_HepaRG_MMP10: Life Technologies and Expression Analysis (LTEA) Assay for matrix metalloproteinase-10 (MMP10) using HepaRG (AID 2283517). Summed up: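 HepaRG, collagen I, ~100,000 cells/well; serum-free induction medium; 48 h exposure, duplicate, 8-pt half-log to 100 uM, 0.5% DMSO. Readout: TaqMan qRT-PCR, normalized to ACTB/GAPDH/POLR2A; bidirectional fit vs DMSO.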

Read-out in the next test: MYC, MYC (gene 4609)
Briefly: LTEA_HepaRG_MYC: Life Technologies and Expression Analysis (LTEA) Assay for MYC using HepaRG (AID 2283518). Summed up:
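Differentiated human HepaRG cells, plated 48 h then switched to serum-free induction medium, were exposed in duplicate for 48 h to 8-point half-log series up to 100 uM in 0.5% DMSO. MYC mRNA measured by qRT-PCR, normalized to ACTB/GAPDH/POLR2A.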

Read-out in test [2]: matrix metalloproteinase-3 (MMP3), MMP3 (gene 4314)
Briefly: LTEA_HepaRG_MMP3: Life Technologies and Expression Analysis (LTEA) Assay for matrix metalloproteinase-3 (MMP3) using HepaRG (AID 2283519). In outline: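 Differentiated human HepaRG cells, plated 48 h on collagen I, were exposed in duplicate for 48 h in serum-free induction medium to eight half-log concentrations up to 100 uM in 0.5% DMSO. MMP3 mRNA was quantified by TaqMan qRT-PCR, normalised to ACTB, GAPDH and POLR2A.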

Read-out in test [3]: Paternally Expressed 10 (PEG10), PEG10 (gene 23089)
Briefly: LTEA_HepaRG_PEG10: Life Technologies and Expression Analysis (LTEA) Assay for Paternally Expressed 10 (PEG10) using HepaRG (AID 2283520). Summed up:
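Chemicals tested on HepaRG cells for 48 h, highest concentration 100 uM. PEG10 expression assessed by qRT-PCR relative to DMSO control.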

Read-out in test [4]: Protein phosphatase 2A (PPP2R4), PTPA (gene 5524)
The experiment in a line: LTEA_HepaRG_PPP2R4: Life Technologies and Expression Analysis (LTEA) Assay for Protein phosphatase 2A (PPP2R4) using HepaRG (AID 2283522). In outline:
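Gene-expression endpoint in HepaRG hepatic cells: 48 h treatment across eight half-log concentrations up to 100 uM in 0.5% DMSO. PPP2R4 mRNA by qRT-PCR, normalized to three endogenous control genes.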

Read-out in test [5]: Phosphatase and tensin (PTEN), PTEN (gene 5728)
Briefly: LTEA_HepaRG_PTEN: Life Technologies and Expression Analysis (LTEA) Assay for Phosphatase and tensin (PTEN) using HepaRG (AID 2283523). Summed up: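 Differentiated human HepaRG cells, plated 48 h then switched to serum-free induction medium, were exposed in duplicate for 48 h to eight half-log concentrations up to 100 uM in 0.5% DMSO. PTEN mRNA measured by TaqMan qRT-PCR, normalized to ACTB/GAPDH/POLR2A, bidirectional fit versus DMSO.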

Read-out in test [6]: solute carrier (SLC22A1), SLC22A1 (gene 6580)
Briefly: LTEA_HepaRG_SLC22A1: Life Technologies and Expression Analysis (LTEA) Assay for solute carrier (SLC22A1) using HepaRG (AID 2283524). In outline:
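Human HepaRG cells were plated 48 h, switched to serum-free induction medium, then exposed in duplicate for 48 h to 8-point half-log series from 100 uM in 0.5% DMSO. SLC22A1 mRNA measured by qRT-PCR, normalized to ACTB/GAPDH/POLR2A, fitted bidirectionally versus DMSO.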

Read-out in test [7]: Pyruvate Dehydrogenase Kinase 4 (PDK4), PDK4 (gene 5166)
Briefly: LTEA_HepaRG_PDK4: Life Technologies and Expression Analysis (LTEA) Assay for Pyruvate Dehydrogenase Kinase 4 (PDK4) using HepaRG (AID 2283525). In outline: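 Differentiated human HepaRG cells, pre-cultured 48 h, were exposed in duplicate for 48 h in serum-free induction medium to eight half-log concentrations up to 100 uM in 0.5% DMSO. PDK4 mRNA was quantified by qRT-PCR, normalized to ACTB, GAPDH and POLR2A, bidirectional fitting versus DMSO.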

Read-out in test [8]: NAD(P)H dehydrogenase [quinone] 1 (NQO1), NQO1 (gene 1728)
Briefly: LTEA_HepaRG_NQO1: Life Technologies and Expression Analysis (LTEA) Assay for NAD(P)H dehydrogenase [quinone] 1 (NQO1) using HepaRG (AID 2283526). In outline:
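Human HepaRG hepatic cells received chemicals for 48 h in serum-free induction medium with 0.5% DMSO, up to 100 uM. Expression was assessed by TaqMan qRT-PCR against housekeeping controls and fitted bidirectionally against DMSO.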

Read-out in test [9]: Nuclear factor erythroid 2-related factor 2 (Homo sapiens) (UniProt Q16236)
Briefly: LTEA_HepaRG_NFE2L2: Life Technologies and Expression Analysis (LTEA) Assay for Nuclear factor erythroid 2-related factor 2 (NFE2L2) Transcription Factor using HepaRG (AID 2283527).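 For outcome: TaqMan qRT-PCR transcript level normalised to ACTB GAPDH and POLR2A housekeeping genes.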 Summed up: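 Differentiated human HepaRG cells in serum-free induction medium were exposed for 48 h to eight concentrations (top 100 uM, half-log dilutions, 0.5% DMSO), in duplicate. NFE2L2 mRNA was quantified by TaqMan qRT-PCR, normalized to ACTB, GAPDH and POLR2A, with bidirectional fitting versus DMSO.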

Read-out in test [10]: succinate dehydrogenase complex iron sulfur subunit B (SDHB), SDHB (gene 6390)
Briefly: LTEA_HepaRG_SDHB: Life Technologies and Expression Analysis (LTEA) Assay for succinate dehydrogenase complex iron sulfur subunit B (SDHB) using HepaRG (AID 2283528). Summed up:
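HepaRG, 48 h exposure, 8-pt half-log series from 100 uM in 0.5% DMSO, duplicates. Readout: SDHB mRNA by Fluidigm qRT-PCR vs housekeeping genes; bidirectional fit relative to DMSO.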

Read-out in test [11]: Signal transducer and activator of transcription 3 (Homo sapiens) (UniProt P40763)
Briefly: LTEA_HepaRG_STAT3: Life Technologies and Expression Analysis (LTEA) Assay for Signal transducer and activator of transcription (STAT3) using HepaRG (AID 2283529). In outline: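 Differentiated human HepaRG cells in serum-free induction medium were exposed in duplicate for 48 h to eight half-log concentrations up to 100 uM in 0.5% DMSO. STAT3 mRNA was quantified by TaqMan qRT-PCR, normalized to ACTB, GAPDH and POLR2A, and fitted bidirectionally against DMSO.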

Read-out in test [12]: solute carrier (SLCO1B1), SLCO1B1 (gene 10599)
Briefly: LTEA_HepaRG_SLCO1B1: Life Technologies and Expression Analysis (LTEA) Assay for solute carrier (SLCO1B1) using HepaRG (AID 2283530). In outline:
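Differentiated human HepaRG cells, plated 48 h, switched to serum-free induction medium and exposed in duplicate for 48 h to 8 half-log concentrations (top 100 uM) in 0.5% DMSO. SLCO1B1 mRNA by TaqMan qRT-PCR, normalized to ACTB/GAPDH/POLR2A.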

Read-out in test [13]: sulfotransferase 2A1 (SULT2A1), SULT2A1 (gene 6822)
Briefly: LTEA_HepaRG_SULT2A1: Life Technologies and Expression Analysis (LTEA) Assay for sulfotransferase 2A1 (SULT2A1) using HepaRG (AID 2283531). Summed up: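 Differentiated human HepaRG cells in serum-free induction medium were exposed for 48 h to eight half-log concentrations (top 100 uM, 0.5% DMSO). SULT2A1 mRNA was measured by qRT-PCR, normalized to ACTB, GAPDH and POLR2A, and fitted bidirectionally against DMSO.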

Read-out in test [14]: Transforming Growth Factor (TGFA), TGFA (gene 7039)
Briefly: LTEA_HepaRG_TGFA: Life Technologies and Expression Analysis (LTEA) Assay for Transforming Growth Factor (TGFA) using HepaRG (AID 2283532). In outline: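 Differentiated human HepaRG cells, plated 48 h then switched to serum-free induction medium, were exposed in duplicate for 48 h to 8-point half-log series from 100 uM in 0.5% DMSO. TGFA mRNA measured by qRT-PCR, normalized to ACTB/GAPDH/POLR2A, bidirectional fit versus DMSO.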

Read-out in test [15]: Transforming Growth Factor (TGFB1), TGFB1 (gene 7040)
Briefly: LTEA_HepaRG_TGFB1: Life Technologies and Expression Analysis (LTEA) Assay for Transforming Growth Factor (TGFB1) Transporter using HepaRG (AID 2283533). In outline: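 Differentiated human HepaRG cells in serum-free induction medium were exposed in duplicate for 48 h to eight concentrations (top 100 uM, half-log steps, 0.5% DMSO). TGFB1 mRNA was quantified by qRT-PCR, normalized to ACTB, GAPDH, POLR2A, and fitted bidirectionally against DMSO.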

Read-out in a further test: TIMP1, TIMP1 (gene 7076)
Briefly: LTEA_HepaRG_TIMP1: Life Technologies and Expression Analysis (LTEA) Assay for TIMP1 using HepaRG (AID 2283534). Summed up: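 Differentiated human HepaRG cells in serum-free induction medium were exposed 48 h to chemicals (8 half-log concentrations, top 100 uM, 0.5% DMSO). TIMP1 mRNA was quantified by TaqMan qRT-PCR, normalized to ACTB/GAPDH/POLR2A; bidirectional fit versus DMSO.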

Read-out in test [16]: Tumor necrosis factor receptor 1 (TNFRSF1A), TNFRSF1A (gene 7132)
Briefly: LTEA_HepaRG_TNFRSF1A: Life Technologies and Expression Analysis (LTEA) Assay for Tumor necrosis factor receptor 1 (TNFRSF1A) using HepaRG (AID 2283535). Summed up: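 Differentiated human HepaRG cells were exposed in duplicate for 48 h in serum-free induction medium to eight concentrations (top 100 uM, half-log steps, 0.5% DMSO). TNFRSF1A mRNA was quantified by qRT-PCR, normalized to ACTB, GAPDH and POLR2A, then fitted bidirectionally against DMSO.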

Active and inactive are the calls of the source. Rule for the calls: active = hit-call score of the fitted dose curve at least 0.9, where 1 is the maximum; inactive = score below 0.9.

Usually AC50 stands for the concentration giving half of the maximal activity seen.

Sequence of Nuclear factor erythroid 2-related factor 2 (Homo sapiens) (Q16236 whole entry, looked up): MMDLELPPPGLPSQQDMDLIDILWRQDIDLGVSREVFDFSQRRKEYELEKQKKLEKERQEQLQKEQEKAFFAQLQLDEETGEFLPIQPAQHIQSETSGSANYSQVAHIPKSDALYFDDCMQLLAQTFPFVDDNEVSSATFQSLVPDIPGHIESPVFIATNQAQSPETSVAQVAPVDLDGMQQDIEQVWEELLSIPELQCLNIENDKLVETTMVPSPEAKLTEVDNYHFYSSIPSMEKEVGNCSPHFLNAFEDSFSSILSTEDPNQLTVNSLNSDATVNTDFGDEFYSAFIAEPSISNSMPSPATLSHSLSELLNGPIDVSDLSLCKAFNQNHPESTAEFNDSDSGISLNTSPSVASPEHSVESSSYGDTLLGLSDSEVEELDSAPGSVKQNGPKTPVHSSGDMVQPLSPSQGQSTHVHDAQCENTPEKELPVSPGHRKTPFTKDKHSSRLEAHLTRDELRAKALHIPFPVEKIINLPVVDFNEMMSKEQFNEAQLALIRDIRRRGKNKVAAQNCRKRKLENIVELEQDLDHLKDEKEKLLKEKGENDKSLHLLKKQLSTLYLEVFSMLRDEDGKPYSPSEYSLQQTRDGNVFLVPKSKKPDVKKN
Sequence of Signal transducer and activator of transcription 3 (Homo sapiens) (P40763 whole entry, looked up): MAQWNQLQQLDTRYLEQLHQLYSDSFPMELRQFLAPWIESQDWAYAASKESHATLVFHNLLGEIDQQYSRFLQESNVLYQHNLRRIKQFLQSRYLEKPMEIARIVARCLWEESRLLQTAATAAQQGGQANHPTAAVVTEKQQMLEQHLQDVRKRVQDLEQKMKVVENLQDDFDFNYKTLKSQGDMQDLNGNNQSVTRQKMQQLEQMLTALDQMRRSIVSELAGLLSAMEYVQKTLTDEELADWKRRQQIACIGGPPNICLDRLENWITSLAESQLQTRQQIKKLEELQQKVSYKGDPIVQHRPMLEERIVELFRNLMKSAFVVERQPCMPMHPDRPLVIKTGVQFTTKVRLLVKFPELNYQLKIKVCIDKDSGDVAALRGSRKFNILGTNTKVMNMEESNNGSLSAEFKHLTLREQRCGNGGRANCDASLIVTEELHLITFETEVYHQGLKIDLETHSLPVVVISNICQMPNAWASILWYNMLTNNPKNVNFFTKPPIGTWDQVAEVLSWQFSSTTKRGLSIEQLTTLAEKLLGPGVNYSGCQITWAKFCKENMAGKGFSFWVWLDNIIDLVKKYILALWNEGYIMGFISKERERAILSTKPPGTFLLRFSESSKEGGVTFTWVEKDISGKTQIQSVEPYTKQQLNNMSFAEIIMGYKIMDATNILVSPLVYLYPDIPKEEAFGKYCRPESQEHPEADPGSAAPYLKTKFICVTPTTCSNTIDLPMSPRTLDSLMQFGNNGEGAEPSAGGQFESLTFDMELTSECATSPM

With `OC(c1ccc(Cl)cc1)(c1ccc(Cl)cc1)C(Cl)(Cl)Cl`, the concentration at half-maximal activity (AC50) in [1] was 67.2 µM (active); with MYC, MYC (gene 4609), 73.7 µM (active); in [2] it was 50 µM (active); in test [5], 78.4 µM (active); in test [6], 81.9 µM (active); in test [7] it was 80.5 µM (active). The AC50 in test [8] was 93 µM (active); in test [9], 71 µM (active); in test [12] it was 81.6 µM (active); in [13], 93.9 µM (active); in test [14], 70.5 µM (active); in test [15] it was 50 µM (active). Moreover, the concentration at half-maximal activity (AC50) in test [16] was 50 µM (active). The outcome was “inactive” in test [3]; “inactive” in test [4]; “inactive” in [10]; “inactive” in test [11]; “inactive” with TIMP1, TIMP1 (gene 7076).
Turning to `CCOP(=S)(OCC)Oc1nc(Cl)n(C(C)C)n1`, the outcome in [1] was “inactive”; with MYC, MYC (gene 4609) it was “inactive”; in test [2], “inactive”; in [3], “inactive”; in [4], “inactive”; in test [5] it was “inactive”. Moreover, the outcome in [8], in test [9], in [11], in [12], in [13] and in test [14] was inactive. Besides, the outcome in test [15] was “inactive”; in the test with TIMP1, TIMP1 (gene 7076), “inactive”; in [16], “inactive”. Besides, the values for the AC50 in [6] and in [7] were 12.2 µM (active) and 1.82 µM (active), respectively.
Turning to `COP(=S)(OC)SCn1nnc2ccccc2c1=O`, the outcome in [1] was “inactive”; with MYC, MYC (gene 4609) it was “inactive”; in test [2], “inactive”; in test [3] it was “inactive”; in [4] it was “inactive”; in [5] it was “inactive”. In addition, the compound was called inactive in [7], in test [8], in test [9], in test [11], in [12] and in [13]. In addition, the outcome in [14] is “inactive”; in test [15], “inactive”; with TIMP1, TIMP1 (gene 7076), “inactive”; in test [16] it was “inactive”.
As for `CC(C)NC(=O)N1CC(=O)N(c2cc(Cl)cc(Cl)c2)C1=O`, the compound was called inactive in [1], in [2], in test [3], in [4], in test [5] and in [8]. Besides, the outcome was “inactive” in [14]; “inactive” in [15]; “inactive” in the test with TIMP1, TIMP1 (gene 7076); “inactive” in [16]. The half-maximal activity concentration (AC50) was 13.2 µM (active) with MYC, MYC (gene 4609); 12.7 µM (active) in [7]; 13.1 µM (active) in [9]; 5.78 µM (active) in [11]; 15.6 µM (active) in [12]; 13.1 µM (active) in test [13].

For the origin of these results see PubChem BioAssay (EPA / NIEHS).
